Test results taken from the supplement of paper PMC6555819.

Columns and labels:
Assay in all cases: PBM binding z-score (relative to random genomic background probes); higher = stronger binding; sequences stand for … in GC…GCGATTGACAGCGTAGAATGAAGG
[1] = test system: FXR:RXRa (NR concentration 270 nM, RXRa partner concentration 90 nM)
Outline: (§1)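 Binding z-scores take random background probes as their reference. They come from custom Agilent 4×180K protein-binding microarrays incubated 1 h with ligand-free nuclear receptor dimers, with antibodies against each partner (one per run) detecting binding. Scanned fluorescence was regression-normalized.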

[2] = test system: LXRa:RXRa (NR concentration 270 nM, RXRa partner concentration 90 nM)
Outline: as §1

[3] = test system: LXRa homodimer (NR concentration 270 nM)
Outline: as §1

[4] = test system: LXRb:RXRa (NR concentration 270 nM, RXRa partner concentration 90 nM)
Outline: as §1

[5] = test system: LXRb homodimer (NR concentration 270 nM)
Outline: as §1

[6] = test system: PPARa:RXRa (NR concentration 270 nM, RXRa partner concentration 90 nM)
Outline: as §1

[7] = test system: PPARg:RXRa (NR concentration 180 nM, RXRa partner concentration 90 nM)
Outline: as §1

[8] = test system: PPARg:RXRa 270nM:90nM, anti-RXR (NR concentration 270 nM, RXRa partner concentration 90 nM)
Outline: as §1

[9] = test system: PPARg:RXRa 30nM:10nM, anti-RXR (NR concentration 30 nM, RXRa partner concentration 10 nM)
Outline: as §1

[10] = test system: PPARg:RXRa 90nM:30nM, anti-RXR (NR concentration 90 nM, RXRa partner concentration 30 nM)
Outline: as §1

[11] = test system: PPARg:RXRa DBDmut IVT, anti-RXR (DBD mutation: RXRa K156A/R161A, NR concentration 270 nM, RXRa partner concentration 90 nM)
Outline: as §1

[12] = test system: PPARg:RXRa IVT, anti-PPARg (NR concentration 270 nM, RXRa partner concentration 90 nM)
Outline: as §1

[13] = test system: PPARg DBDmut:RXRa IVT, anti-PPARg (DBD mutation: PPARg1 K132A/R137A, NR concentration 270 nM, RXRa partner concentration 90 nM)
Outline: as §1

[14] = test system: PPARg DBDmut IVT, anti-PPARg (DBD mutation: PPARg1 K132A/R137A, NR concentration 270 nM)
Outline: as §1

[15] = test system: PPARg homodimer (NR concentration 180 nM)
Outline: as §1

[16] = test system: PXR:RXRa (NR concentration 270 nM, RXRa partner concentration 90 nM)
Outline: as §1

[17] = test system: PXR homodimer (NR concentration 270 nM)
Outline: as §1

[18] = test system: RARa:RXR (NR concentration 270 nM, RXRa partner concentration 90 nM)
Outline: as §1

[19] = test system: RARa homodimer (NR concentration 270 nM)
Outline: as §1

[20] = test system: RARb:RXRa (NR concentration 270 nM, RXRa partner concentration 90 nM)
Outline: as §1

| Sequence | PBM binding z-score [1] | PBM binding z-score [2] | PBM binding z-score [3] | PBM binding z-score [4] | PBM binding z-score [5] | PBM binding z-score [6] | PBM binding z-score [7] | PBM binding z-score [8] | PBM binding z-score [9] | PBM binding z-score [10] | PBM binding z-score [11] | PBM binding z-score [12] | PBM binding z-score [13] | PBM binding z-score [14] | PBM binding z-score [15] | PBM binding z-score [16] | PBM binding z-score [17] | PBM binding z-score [18] | PBM binding z-score [19] | PBM binding z-score [20] |
| --- | --- | --- | --- | --- | --- | --- | --- | --- | --- | --- | --- | --- | --- | --- | --- | --- | --- | --- | --- | --- |
| ATCTCTGGGTAACCAAGTTCAGTGAATGCCGAAC | 0.227 | 0.778 | 0.498 | 0.621 | 0.534 | 1.09 | 0.329 | 0.858 | -0.0191 | 0.333 | 3.23 | 2.59 | 0.324 | 1.24 | 0.00227 | 2.4 | 1.35 | 0.719 | -0.0126 | 1.24 |
| ATAATGAGGTTATTAAGATCAGGGAATTGCGGTC | 1.9 | 2.12 | 0.684 | 1.48 | 1.07 | 2.81 | 1.91 | 2.14 | 0.859 | 1.5 | 3.45 | 3.21 | 1.46 | 0.952 | 1.12 | 1.58 | 0.876 | 1.76 | 0.951 | 1.47 |
| ATCACTAGGTAAAGTTCAGTGAAAGATCGATAGA | 0.984 | 1.7 | 1.43 | 1.17 | 0.688 | 2.22 | 2.59 | 3.38 | 1.45 | 2.7 | 3.89 | 3.29 | 1.1 | 0.944 | 1.33 | 1.91 | 1.73 | 1.48 | 1.19 | 2.7 |
| ATCGAAAGGTCGAAGGTGAGTAGACCCACCCGAA | 4.66 | 3.33 | -0.000535 | 2.34 | 0.52 | 4.56 | 4.92 | 4.7 | 1.93 | 4.2 | -0.178 | 1.89 | -0.438 | 0.456 | 1.74 | 2.69 | 0.121 | 4.23 | 0.557 | 3.83 |
| CCAGACAAGTGAGAAGGTAACTCAGCCTCGATTA | -0.1 | 0.185 | 0.265 | 0.312 | 0.105 | -0.0657 | 0.295 | -0.204 | -0.274 | -0.419 | 0.321 | -0.293 | -0.675 | -0.316 | 1.29 | -0.132 | 0.602 | 0.088 | 1.08 | 0.0534 |
| CCTAGTTGCTCAGGAGGTCACACACCGGATATGA | 3.45 | 3.66 | 2.47 | 3.74 | 0.953 | 4.23 | 1.96 | 2.65 | 0.83 | 1.79 | 0.887 | 2.47 | 0.559 | 1.01 | 3.26 | 4.39 | 1.59 | 4.49 | 2.6 | 3.64 |
| AGTCAAAGTTCAGGACGAGGTATCGTAAAGCACG | 3.59 | 3.83 | 1.22 | 1.59 | -0.0231 | 2.98 | 3.89 | 4.58 | 1.74 | 3.93 | -0.507 | 0.996 | 0.0216 | 0.419 | 1.39 | 2.32 | 1.4 | 2.06 | 0.462 | 4.09 |
| TTTATTAGTTGATTAGGGCAACCGAAACAGCGGA | 0.664 | 0.617 | 0.865 | 0.942 | 1.33 | 1.15 | 0.565 | 1.71 | 1.69 | 1.72 | 1.46 | 2.1 | 1.84 | 1.94 | 1.68 | 0.473 | 0.839 | 0.832 | 2.38 | 1.24 |
| AGAACGAGGGCACGCTGAGGTGATAGCAGAGTAG | 1.52 | 0.73 | -0.584 | 0.0618 | -1 | 2.18 | 2.3 | 2.19 | 0.193 | 1.29 | 4.07 | 4.06 | 1.26 | 0.179 | 0.573 | 0.989 | -0.0676 | 1.66 | -0.189 | 2.66 |
| GCTTACGGGTCAAAGGTTTTAGCATGAATAGAAT | 6.63 | 4.06 | 0.0126 | 4.17 | 0.372 | 5.95 | 9.13 | 7.88 | 6.54 | 8.43 | 4.96 | 5.14 | 1.91 | 1.07 | 3.2 | 4.06 | 0.129 | 5.58 | 0.298 | 3.98 |
| CCTAGCAGGCCAGGGACACTCAAGCATTTCGCTT | -0.315 | -0.301 | -0.372 | -0.68 | -0.928 | -0.453 | 0.0348 | -0.505 | -0.943 | -0.701 | 0.0615 | -0.258 | -0.983 | -1.15 | -0.379 | -0.644 | -0.46 | -0.225 | -0.182 | 0.347 |
| CTCGAAAGGTCGGTTGAGATGAGTATACGGATAA | 1.6 | 1.27 | 0.0638 | 1.32 | -0.0369 | 2.34 | 0.617 | 0.887 | 0.602 | 0.615 | -0.21 | 0.247 | 0.456 | 0.37 | 0.803 | 1.01 | 0.26 | 1.37 | 0.533 | 2.86 |
| ATCTCTAGGGAACAAGTTCAGTGAAAGAGAGGAC | 0.199 | 0.374 | 0.318 | 0.32 | 0.577 | 0.667 | 0.723 | 1.08 | 0.126 | 0.728 | 0.484 | 0.703 | 0.478 | 0.258 | 0.773 | 1.36 | 1.25 | 0.667 | 0.314 | 1.3 |
| ATATGTAGGTTACATCCGGGTCATACAGGCTATG | 2.09 | 4.15 | 1.41 | 2.85 | 0.809 | 4.64 | 6.34 | 5.27 | 2.96 | 4.81 | 7.27 | 7.54 | 4.07 | 3.35 | 3.84 | 3.46 | 1.19 | 4.26 | 0.627 | 2.41 |
| TCTTGTAGATCAGCAGGTTAAGCAAGCTGGCCAA | 0.0214 | 0.292 | -0.676 | 0.24 | -0.51 | 0.793 | -0.47 | 1.26 | 2.15 | 1.62 | 1.37 | 0.191 | -0.396 | 0.0188 | -0.763 | 0.022 | -0.446 | 0.058 | -1.03 | 0.0308 |
